Compounds with a hit are over-represented: about 0.42% of the library has one in this group of screens.
CatB inh = human cathepsin B inhibitors, primary screen, biochemical, fluorogenic substrate | inhibition, %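 (tested at 10 µM)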 | purified cathepsin B, fluorescence | P07858 | 63,000 tested, 0.1% active; in the data active means inhibition above about 21%;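 further: 0% = enzyme with no compound and 100% = no enzyme blank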
CatS block = inhibitors of human cathepsin S, biochemical, compound mixtures; P25774; recombinant cathepsin S, AMC dipeptide fluorescence, pooled mixtures; inhibition, %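 (tested at 5 µM per compound within 10-compound mixtures)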; 62,000 tested, 0.06% active; in the data active means inhibition above about 32%, passing the limit was not always enough;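 further: 0% = enzyme without compound and 100% = blank without enzyme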
Target sequence (P25774 115-331 limits assumed): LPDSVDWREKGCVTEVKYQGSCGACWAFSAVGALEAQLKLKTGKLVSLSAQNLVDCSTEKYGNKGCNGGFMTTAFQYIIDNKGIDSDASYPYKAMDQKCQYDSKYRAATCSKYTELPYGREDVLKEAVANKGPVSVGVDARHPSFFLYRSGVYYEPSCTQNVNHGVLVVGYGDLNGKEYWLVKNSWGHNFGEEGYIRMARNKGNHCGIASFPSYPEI
WNV NS2B-NS3 inh = inhibitors of WNV NS2B-NS3 protease, primary screen, biochemical, fluorogenic substrate. Genome polyprotein (West Nile virus), P06935. fluorogenic substrate Ex360/Em465; hits give low values. z-score (no concentration beside the values). 65,000 tested, 0.18% active. AID 577, 2007; in the data active means z-score below about -3
Target sequence (P06935 1371-1501 limits assumed): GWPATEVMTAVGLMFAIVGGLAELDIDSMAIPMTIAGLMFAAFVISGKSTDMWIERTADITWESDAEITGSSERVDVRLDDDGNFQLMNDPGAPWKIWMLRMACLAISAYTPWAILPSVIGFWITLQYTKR
Target sequence (P06935 1502-1679 limits assumed): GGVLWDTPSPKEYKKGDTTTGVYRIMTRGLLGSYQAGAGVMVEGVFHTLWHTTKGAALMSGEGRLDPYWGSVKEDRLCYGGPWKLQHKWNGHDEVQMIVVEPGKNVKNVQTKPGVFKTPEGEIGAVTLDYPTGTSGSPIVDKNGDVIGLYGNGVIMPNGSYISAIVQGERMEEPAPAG
CatB mix inh = cathepsin B inhibitors from pooled compounds, primary screen, biochemical, compound mixtures, AMC fluorescence. Purified cathepsin B, AMC dipeptide fluorescence. inhibition, %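 (ten-compound pools at 5 µM per compound and 50 µM total)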. 62,000 tested, 0.06% active; in the data active means inhibition above about 22%, passing the limit was not always enough;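 further: 0% = enzyme without compound and 100% = no enzyme blank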
CatL block = inhibitors of human cathepsin L, biochemical | Procathepsin L (Homo sapiens), P07711 | purified cathepsin L, fluorogenic substrate, fluorescence | inhibition, %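 (tested at 10 µM)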 | 58,000 tested, 0.17% active | AID 460, 2006; in the data active means inhibition above about 45%;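 further: 0% = enzyme with no compound and 100% = no enzyme blank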
Numbers without * were called inactive; u = inconclusive; x = no result given.

SMILES	CatB inh	CatS block	WNV NS2B-NS3 inh	CatB mix inh	CatL block
N#Cc1ccsc1NC(=O)c1cnccn1	66*	4	-0.49	1	24
Cc1csc2nc(CNC(=O)C3CC=CCC3C(=O)O)cn12 (centres undefined)	1	11	-4.3*	0	3
CC(C)NC(=O)Cn1c(SCC(=O)N2CCCCCC2)nc2ccccc21	-3	2	-1.8	5	0
CC(C(=O)Nc1nccs1)N1C(=O)C2CC=CCC2C1=O (centres undefined)	0	12	0.67	-7	9
CC(C)C(c1nnnn1C1CCCC1)N1CCc2ccccc21 (centres undefined)	-1	-4	1.3	2	16
O=S(=O)(/N=S1/CC=CCN1S(=O)(=O)c1ccccc1)c1ccccc1 (centres undefined)	35*	-19	0.0011	u	x
C[C@]12C=CC(=O)C=C1CC[C@H]1[C@@H]3C[C@@H](O)[C@](O)(C(=O)CO)[C@@]3(C)C[C@H](O)[C@@]12F	x	-3	-0.01	6	94*
COc1ccc(C(=O)CSc2nnc(-c3ccc(C)cc3)o2)cc1	0	5	-4.1*	3	5
N#Cc1nc(N2CCCCC2)nc(N2CCOCC2)n1	13	58*	0.4	7	58*
N#Cc1nc(N2CCCC2)nc(N2CCCC2)n1	1	20	0.37	6	15
Cc1ccc(C)c(N(CC(=O)NC2CCCCC2)C(=O)CCC(=O)Nc2ccccn2)c1	x	x	0.41	x	x
COC(=O)c1ccccc1NC(=O)Cn1c(-c2nonc2N)nc2ccccc21	70*	x	1.5	82*	66*
CCS(=O)(=O)N1Cc2ccccc2CC1C(=O)N1CCN(c2cccc(C)c2C)CC1 (centres undefined)	0	-5	-3.1*	2	7
O=S(=O)(c1ccccc1)N1CCN(S(=O)(=O)c2ccccc2)C1	4	-4	0.91	3	7
O=C1c2ccccc2C(O)(Cc2ccccc2)N1CCCN1CCOCC1 (centres undefined)	1	-1	-0.94	6	13
CCN(CC)CC(=O)Nc1cc(C)c2c(=O)oc3ccccc3c2n1	-4	-3	1.1	-4	x
CC1CCN(C(=O)C2CCN(C(=O)c3cc4sccc4n3Cc3ccc(F)cc3)CC2)CC1	1	-2	-1.3	1	54*
COc1ccccc1OCC(=O)Nc1oc(-c2ccccc2)c(-c2ccccc2)c1C#N	55*	4	-0.69	-3	x
COc1ccc(C(=O)CSc2nnc(-c3ccccc3)o2)cc1	0	-1	1.1	-1	6
CCSc1nnc(NC(=O)C(C)(C(F)(F)F)C(F)(F)F)s1	-1	x	0.46	x	4
O=C(NCCCN1CCCCCC1)c1ccc(CS(=O)(=O)Cc2ccccc2F)o1	6	2	-1.6	6	60*
O=C(c1ccco1)N(CCCN1CCOCC1)c1nc(-c2ccc(F)cc2)cs1	-1	5	-0.93	7	-9
COc1ccc(OC)c(C2C(C(N)=O)=C(C)Nc3nc(-c4cccc(Cl)c4)nn32)c1 (centres undefined)	2	7	-4.8*	-1	8
CCNC(=O)[C@@H]1CCCN1C(=O)[C@H](CCCN=C(N)N)NC(=O)[C@H](CC(C)C)NC(=O)[C@@H](CC(C)C)NC(=O)[C@H](Cc1ccc(O)cc1)NC(=O)[C@H](CO)NC(=O)[C@H](Cc1c[nH]c2ccccc12)NC(=O)[C@H](Cc1cnc[nH]1)NC(=O)[C@@H]1CCC(=O)N1	x	x	1.9	x	x
Cc1ccc(/C=N/c2sc3c(c2C#N)CCCCC3)o1	0	3	-0.62	1	-1
SMILES	CatB inh	CatS block	WNV NS2B-NS3 inh	CatB mix inh	CatL block
CC1CCCCN1CCNC(=O)c1cc2c(=O)n(C)c3ccccc3c2n1C (centres undefined)	2	11	-0.61	-1	7
O=C(CNC(=O)c1ccco1)OCN1C(=O)c2ccccc2C1=O	21*	-10	0.12	25*	1
Cn1c(C(=O)NCCN2CCc3ccccc3C2)cc2c(=O)n(C)c3ccccc3c21	3	74*	1.4	2	13
O=C(NCCC1=CCCCC1)C1CCN(S(=O)(=O)c2cccc3cccnc23)CC1	3	-11	-0.38	4	0
O=C1CC(N2CCOCC2)C(=O)N1Cc1ccc(N2CCCC2=O)cc1 (centres undefined)	5	-9	-3.2*	2	4
O=C(C1CCN(S(=O)(=O)c2cccc3cccnc23)CC1)N1CCN(c2ccc(Cl)cc2)CC1	-1	-4	0.18	2	-3
CSc1cccc(NC(=O)CN(C)S(=O)(=O)c2ccc(C)cc2)c1	1	9	x	1	1
COc1ccc(OC)c(S(=O)(=O)NCc2ccccc2)c1	0	0	0.31	-2	21
COCCNC(=O)C(c1cccc(OC)c1)N(C(=O)Cn1nnc2ccccc21)c1cccnc1 (centres undefined)	23*	10	0.97	-4	5
CCN(C(=O)COc1cc(=O)n(C)c2ccccc12)c1cccc(Cl)c1	57*	1	-0.7	0	-1
Cc1cc(C)c(N2C(=NC(=O)CCCC(=O)O)SC3CS(=O)(=O)CC32)c(C)c1 (centres undefined)	6	-2	-1.1	3	7
Cc1nc2cc(F)ccc2n1C1CCN(S(=O)(=O)c2ccccc2)CC1	3	-28	-0.82	-16	7
O=C(NCc1ccco1)N1c2ccccc2Sc2ccccc21	-3	5	1.3	2	x
Cc1ccc2nc(C(F)OC(F)(F)F)[nH]c2c1 (centres undefined)	-1	12	0.11	4	x
Cc1cc(C)n(C(=O)CNC(=O)COc2ccccc2)n1	3	-3	-1.7	2	-5
COc1ccc(S(=O)(=O)n2nc(OC(=O)c3ccco3)cc2N)cc1	78*	16	-7.7*	67*	14
CN(C)CCNc1nc2c(c(=O)[nH]c(=O)n2C)n1CC(O)COc1ccc(Cl)cc1 (centres undefined)	7	1	-1.1	-1	47*
Cc1ccc(/C=N/c2sc3c(c2C#N)CCC3)s1	5	-7	0.02	0	105*
COc1ccc(N2CCN(CCCNS(=O)(=O)c3c(C)noc3/C=C/N(C)C)CC2)cc1	1	14	0.52	-1	75*
O=C(c1ccc(Cl)cc1)N1CCN(c2nc(N3CCCCC3)nc(N3CCCCC3)n2)CC1	4	-21	-0.15	-9	x
Cc1nc(COC(=O)c2c(C)nn(-c3ccccc3)c2C)cs1	1	0	-0.91	-2	33
COc1ccc(S(=O)(=O)n2nc(OC(=O)c3cccs3)cc2N)cc1	76*	0	-5.6*	68*	-4
O=C(Nc1ccc(Cl)cc1)NC1CCCC1Cc1ccco1 (centres undefined)	-2	0	-4.8*	-1	-3
Cc1cc2c(=O)n(CC(=O)NCC(=O)N3CCN(Cc4ccccc4)CC3)cnc2s1	2	-1	0.79	0	-2
COc1ccc(CNC(=O)c2ccc(=O)oc2)cc1OC	12	17	0.3	6	28
CN(C)/C=N/c1cnc(C(=O)c2ccc(Cl)cc2)n1C	4	8	-0.62	15	x
